The record followed here is PubChem BioAssay.

Values joined by “and” are separate entries in the source; they are usually repeats but may differ in a detail not shown here. Equal entries are not always repeated. Active and inactive are the calls of the source.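 The calls were made as follows, unless noted: active = compounds whose cell count with miR-34 switched on is under 0.7 times the count with it off; inactive = the rest.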

Assay [1] in a line: viability loss with induced miR-34 in A549 – imaging, A549 dox-inducible miR-34, nuclei and caspase counts, primary screen (AID 1347080). Also: test concentration not given here. Particulars: A549 miR-34 inducible, Hoechst nuclei count, 48 h.
Assay [2] can be described thus: MELAS cybrid and Rieske KO viability enhancers – cell-based, MELAS cybrids, Rieske KO mouse fibroblasts, CellTiter-Glo, primary screen (AID 1508586;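 active = mean z-score across replicates of 1.96 or higher in either the MELAS or the Rieske mutant cell line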;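 also: test concentration not given here; z relative to plate mean and SD of compound and empty wells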). To be noted: low glucose.
Assay [3] is described as follows: galactose survival enhancers in mitochondrial complex I cybrids – cell-based, galactose medium, ATP luminescence, primary screen (AID 1645843;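 active = z-score of at least 1.8 in each of two replicates, scored against plate mean and spread of sample wells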;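 also: positive z means more ATP and so rescue of galactose-driven cybrid death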). Particulars: complex I mutant cybrid cells, 72 h, stronger effect = higher value.
[4] abbreviates: stronger effect = lower value, cell number ratio, induced over uninduced.
[5] abbreviates: measured here: relative caspase fold change +Dox/-Dox.
Where [6] appears, read: measured here: total cells with miR-34 induction, stronger effect = lower value.
Setting [7] is: measured here: total cells without miR-34 induction.
Where [8] appears, read: MELAS cybrid survival, CellTiter-Glo 48 h, stronger effect = higher value.
Where [9] appears, read: Rieske KO mouse fibroblast survival, CellTiter-Glo 72 h.

Take `COc1ccc(CCNCC(O)COc2cccc(C)c2)cc1OC` (stereo not drawn): the fold change in assay [1] (setting [4]) was 0.915 (inactive); in assay [1] (setting [5]), 0.555. In addition, the cell count in assay [1] (setting [6]) was 8400; in assay [1] (setting [7]), 9170. Besides, the z-score was -1.33 (inactive) in assay [2] (setting [8]), 0.533 in assay [2] (setting [9]) and -0.99 (inactive) in assay [3].

Regarding `CC(C)C(N)C(=O)OCCOCn1cnc2c(=O)[nH]c(N)nc21` (stereo not drawn), the fold change in assay [1] (setting [4]) is 0.946 (inactive) and 0.861 (inactive); in assay [1] (setting [5]), 1.94 and 0.803. The cell count in assay [1] (setting [6]) is 9720 and 8030; in assay [1] (setting [7]) it was 10300 and 9320. Moreover, the results for the z-score in assay [2] (setting [8]), in assay [2] (setting [9]) and in assay [3] were -0.311 (inactive), 0.593 and 0.365 (inactive), respectively.

With `CCn1cnc(NC(=O)N(C)Cc2cccc3ncccc23)n1`, the fold change is 0.944 (inactive) in assay [1] (setting [4]) and 1.82 in assay [1] (setting [5]). For the same compound, the results for the cell count in assay [1] (setting [6]) and in assay [1] (setting [7]) were 9300 and 9840, respectively. Moreover, the results for the z-score in assay [2] (setting [8]), in assay [2] (setting [9]) and in assay [3] were -0.163 (inactive), -0.316 and -0.465 (inactive), respectively.

Consider `NCC1OC(OC2C(CO)OC(OC3C(O)C(N)CC(N)C3OC3OC(CO)C(O)C(O)C3N)C2O)C(N)C(O)C1O` (stereo not drawn), for which the fold change in assay [1] (setting [4]) was 0.908 (inactive); in assay [1] (setting [5]), 0.282. Also, the cell count in assay [1] (setting [6]) stood at 9400; in assay [1] (setting [7]) it was 10400. The z-score in assay [2] (setting [8]) is 0.577 (inactive); in assay [2] (setting [9]), -0.435; in assay [3], 0.725 (inactive).

`c1ccc(NCc2cccnc2)cc1`: the fold change in assay [1] (setting [4]) is 0.876 (inactive); in assay [1] (setting [5]) it was 1.56. The figures for the cell count in assay [1] (setting [6]) and in assay [1] (setting [7]) were 8370 and 9560, respectively. The results for the z-score in assay [2] (setting [8]), in assay [2] (setting [9]) and in assay [3] were -0.153 (inactive), -0.0248 and 0.545 (inactive), respectively.

On to `CC(C)C(NC(=O)Cc1c[nH]c2ccccc12)C(=O)O` (stereo not drawn), for which the fold change is 0.857 (inactive) in assay [1] (setting [4]) and 0.806 in assay [1] (setting [5]). For the same compound, the cell count in assay [1] (setting [6]) worked out at 8140; in assay [1] (setting [7]) it was 9500. Besides, the z-score is -1.19 (inactive) in assay [2] (setting [8]), -0.306 in assay [2] (setting [9]) and 0.47 (inactive) in assay [3].

Regarding `CCCCCC(O)C=CC1C(O)CC(=O)C1CCCCCCC(=O)O` (stereo not drawn), the fold change in assay [1] (setting [4]) is 0.973 (inactive) and 0.918 (inactive); in assay [1] (setting [5]) it was 0.603 and 0.896. The cell count in assay [1] (setting [6]) was 9870 and 7520; in assay [1] (setting [7]) it was 10100 and 8190. The results for the z-score in assay [2] (setting [8]), in assay [2] (setting [9]) and in assay [3] were -0.372 (inactive), 0.491 and 0.865 (inactive), respectively.

For `Cc1ccc(-c2ncnc3scc(C)c23)c2cccnc12`, the figures for the fold change in assay [1] (setting [4]) and in assay [1] (setting [5]) were 0.907 (inactive) and 1.31, respectively. In addition, the cell count in assay [1] (setting [6]) was determined as 8040; in assay [1] (setting [7]), 8860. Moreover, the z-score in assay [2] (setting [8]) is -0.0169 (inactive); in assay [2] (setting [9]), -0.263; in assay [3], -0.425 (inactive).

Regarding `CN(C)CCOc1ccc(C(=C(CCCl)c2ccccc2)c2ccccc2)cc1`, the fold change in assay [1] (setting [4]) is 0.778 (inactive) and 1.03 (inactive); in assay [1] (setting [5]), 1.46 and 0.374. Moreover, the cell count in assay [1] (setting [6]) is 3730 and 7050; in assay [1] (setting [7]), 4790 and 6850. Also, the z-score in assay [2] (setting [8]) was -0.446 (inactive); in assay [2] (setting [9]) it was -0.000629; in assay [3] it was -1.88 (inactive).

For the compound `CCc1cc(CN2CCN(C)C(CCO)C2)on1` (stereo not drawn), the fold change was 0.907 (inactive) in assay [1] (setting [4]) and 1.26 in assay [1] (setting [5]). Moreover, the figures for the cell count in assay [1] (setting [6]) and in assay [1] (setting [7]) were 8690 and 9580, respectively. Besides, the z-score in assay [2] (setting [8]) was 0.702 (inactive); in assay [2] (setting [9]) it was -0.294; in assay [3], -0.59 (inactive).

For the compound `CCc1nc(NC(=O)NCCc2nc(-c3ccc(C)cc3)no2)nn1C`, the fold change in assay [1] (setting [4]) is 0.835 (inactive); in assay [1] (setting [5]), 1.88. The figures for the cell count in assay [1] (setting [6]) and in assay [1] (setting [7]) were 7240 and 8670, respectively. In addition, the z-score in assay [2] (setting [8]) is 1.58 (inactive); in assay [2] (setting [9]), -0.075; in assay [3], 2.27 (active).

`CCCn1ncc(NC(=O)Cn2cc(C)c(-c3cccc(Cl)c3)n2)n1`: the results for the fold change in assay [1] (setting [4]) and in assay [1] (setting [5]) were 0.851 (inactive) and 1.04, respectively. Further, the cell count in assay [1] (setting [6]) was 7170; in assay [1] (setting [7]) it was 8420. Moreover, the values for the z-score in assay [2] (setting [8]), in assay [2] (setting [9]) and in assay [3] were -0.0413 (inactive), -0.435 and 1.05 (inactive), respectively.

For `O=C(Nc1cccnc1)C1CCN(C(=O)c2ccccc2Cl)CC1`, the figures for the fold change in assay [1] (setting [4]) and in assay [1] (setting [5]) were 0.886 (inactive) and 1.9, respectively. For the same compound, the cell count in assay [1] (setting [6]) is 8890; in assay [1] (setting [7]), 10000. The z-score in assay [2] (setting [8]) is 0.0994 (inactive); in assay [2] (setting [9]), -0.159; in assay [3] it was -0.045 (inactive).

Regarding `CN1CCN(Cc2cccc3cccnc23)CC1CCO` (stereo not drawn), the fold change is 0.928 (inactive) in assay [1] (setting [4]) and 1.86 in assay [1] (setting [5]). The cell count was determined as 8360 in assay [1] (setting [6]) and 9010 in assay [1] (setting [7]). The z-score in assay [2] (setting [8]) is 0.709 (inactive); in assay [2] (setting [9]) it was -1.63; in assay [3] it was -0.585 (inactive).

`O=C(OC1Cc2c(O)cc(O)cc2OC1c1cc(O)c(O)c(O)c1)c1cc(O)c(O)c(O)c1` (stereo not drawn): the fold change in assay [1] (setting [4]) was 0.855 (inactive) and 0.924 (inactive); in assay [1] (setting [5]), 1.5 and 0.635. Also, the cell count in assay [1] (setting [6]) was 9030 and 8300; in assay [1] (setting [7]), 10600 and 8990. Also, the z-score in assay [2] (setting [8]) is -0.179 (inactive); in assay [2] (setting [9]), -0.151; in assay [3], -1.44 (inactive).

As for `O=C(O)c1ccc2ccccc2n1`, the fold change in assay [1] (setting [4]) was 0.876 (inactive); in assay [1] (setting [5]) it was 0.492. Further, the values for the cell count in assay [1] (setting [6]) and in assay [1] (setting [7]) were 7890 and 9000, respectively. The z-score was -1.05 (inactive) in assay [2] (setting [8]), -0.692 in assay [2] (setting [9]) and 0.485 (inactive) in assay [3].

For `CN(C)C(=O)CN(C)C(=O)c1cccc(Nc2ncnc3c2cnn3C)c1`, the figures for the fold change in assay [1] (setting [4]) and in assay [1] (setting [5]) were 0.866 (inactive) and 1.54, respectively. Moreover, the values for the cell count in assay [1] (setting [6]) and in assay [1] (setting [7]) were 8650 and 9990, respectively. In addition, the z-score in assay [2] (setting [8]) was 0.0352 (inactive); in assay [2] (setting [9]) it was -0.276; in assay [3] it was -0.525 (inactive).

Consider `O=C1CC(c2ccc(O)cc2)Oc2cc(O)ccc21` (stereo not drawn), for which the fold change is 0.9 (inactive) in assay [1] (setting [4]) and 0.718 in assay [1] (setting [5]). Also, the results for the cell count in assay [1] (setting [6]) and in assay [1] (setting [7]) were 8540 and 9500, respectively. The results for the z-score in assay [2] (setting [8]), in assay [2] (setting [9]) and in assay [3] were 0.67 (inactive), -0.313 and 0.305 (inactive), respectively.

In the case of `CCOc1ccccc1-c1ncnc2sc(C)c(C)c12`, the fold change in assay [1] (setting [4]) is 0.89 (inactive); in assay [1] (setting [5]), 1.57. In addition, the cell count in assay [1] (setting [6]) turned out to be 6100; in assay [1] (setting [7]), 6860. For the same compound, the z-score in assay [2] (setting [8]) is -0.535 (inactive); in assay [2] (setting [9]), 0.672; in assay [3], 0.07 (inactive).
